PubChem BioAssay AID1159580 (chemical genetic matrix, 2015)
Values joined by “and” are separate entries in the source; they are usually repeats but may differ in a detail not shown here. Equal values may be shown once. Hit rate of the full screen: of about 5,500 compounds, about 2,000 (36%) were called active. Roughly 18% stayed inconclusive and do not appear here. No stated cut-off is given here; in the data, active means normalized growth mostly below about 0.91 (no sharp cut-off); inconclusive means no clear call, values can overlap the other calls; inactive means mostly above about 0.92. This is one part of the list.

Test: chemical genetic growth profiling, strain panel (AID 1159580);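 further: tested at 20 µM; growth read once vehicle control cultures reached saturation at 30 °C; 1 = growth at the plate median or of vehicle wells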
Conditions: S. cerevisiae deletion strains, growth OD
[1] = locus YHR030C, strain SLT2, stronger effect = lower value
[2] = locus YHR079C, strain IRE1, stronger effect = lower value
[3] = locus YJL095W, strain BCK1, stronger effect = lower value
[4] = locus YJR066W, strain TOR1, stronger effect = lower value
[5] = locus YLR113W, strain HOG1, stronger effect = lower value
[6] = locus YMR263W, strain SAP30, stronger effect = lower value
[7] = locus YMR307W, strain GAS1, stronger effect = lower value
[8] = locus YNL183C, strain NPR1, stronger effect = lower value
[9] = locus YOR231W, strain MKK1, stronger effect = lower value
[10] = locus YPL241C, strain CIN2, stronger effect = lower value
[11] = locus YPL256C, strain CLN2, stronger effect = lower value

Measured: normalized growth

NCCCNCCCCNCCCN
inactive: locus YAL040C, strain CLN3, stronger effect = lower value 0.997 | locus YCL061C, strain MRC1 (second series), stronger effect = lower value 1.01 | locus YDR363W, strain ESC2, stronger effect = lower value 1.02 | locus YER002W, strain NOP16, stronger effect = lower value 1.02 | locus YGR078C, strain PAC10, stronger effect = lower value 1.01 | [1] 1.01 | [2] 0.994 | [3] 0.98 | [4] 0.925 | [5] 0.975 | [6] 0.995 | [7] 1.01 | locus YNL128W, strain TEP1, stronger effect = lower value 0.962 | locus YNL175C, strain NOP13, stronger effect = lower value 0.978 | [8] 0.93 | locus YNL197C, strain WHI3, stronger effect = lower value 0.992 | locus YNL224C, strain SQS1, stronger effect = lower value 0.986 | locus YOR083W, strain WHI5 (second series), stronger effect = lower value 0.994 | [9] 0.999 | [10] 1 | [11] 1.02

CC(C)=CC1C(C(=O)O)C1(C)C (stereo not given)
inactive: locus YAL013W, strain DEP1, stronger effect = lower value 0.988 | locus YAL021C, strain ccr4, stronger effect = lower value 0.989 | locus YAL026C, strain drs2, stronger effect = lower value 0.962 | locus YAL030W, strain snc1, stronger effect = lower value 0.976 | locus YBL061C, strain skt5, stronger effect = lower value 0.963 | locus YBR009C, strain hhf1, stronger effect = lower value 0.939 | locus YBR021W, strain FUR4, stronger effect = lower value 1.03 | locus YBR023C, strain chs3, stronger effect = lower value 0.966 | locus YBR171W, strain sec66, stronger effect = lower value 0.96 | locus YBR229C, strain ROT2, stronger effect = lower value 0.996 | locus YBR231C, strain swc5, stronger effect = lower value 0.985 | locus YBR279W, strain paf1, stronger effect = lower value 0.976 | locus YCL011C, strain gbp2, stronger effect = lower value 0.962 | locus YCL016C, strain dcc1, stronger effect = lower value 0.987 | locus YCL029C, strain bik1, stronger effect = lower value 0.981 | locus YCL061C, strain MRC1, stronger effect = lower value 0.987 | locus YCL069W, strain vba3, stronger effect = lower value 0.972 | locus YCR088W, strain abp1, stronger effect = lower value 0.983 | locus YDL005C, strain med2, stronger effect = lower value 0.976 | locus YDL035C, strain GPR1, stronger effect = lower value 0.998 | locus YDL040C, strain nat1, stronger effect = lower value 0.965 | locus YDL074C, strain BRE1, stronger effect = lower value 1.01 | locus YDL101C, strain DUN1, stronger effect = lower value 1.02 | locus YDL185W, strain tfp1, stronger effect = lower value 0.954 | locus YDL192W, strain arf1, stronger effect = lower value 0.966 | locus YDR001C, strain nth1, stronger effect = lower value 0.962 | locus YDR069C, strain doa4, stronger effect = lower value 0.967 | locus YDR101C, strain arx1, stronger effect = lower value 0.979 | locus YDR137W, strain rgp1, stronger effect = lower value 0.97 | locus YDR150W, strain NUM1, stronger effect = lower value 0.983 | locus YDR159W, strain sac3, stronger effect = lower value 0.959 | locus YDR162C, strain NBP2, stronger effect = lower value 1.08 | locus YDR195W, strain ref2 0.997 | locus YDR297W, strain sur2, stronger effect = lower value 0.979 | locus YDR318W, strain mcm21, stronger effect = lower value 0.977 | locus YDR334W, strain swr1, stronger effect = lower value 0.976 | locus YDR335W, strain msn5, stronger effect = lower value 0.977 | locus YDR388W, stronger effect = lower value 0.98 | locus YDR392W, strain spt3, stronger effect = lower value 0.883 | locus YDR502C, strain sam2, stronger effect = lower value 1.01 | locus YEL003W, strain gim4, stronger effect = lower value 0.971 | locus YEL037C, strain rad23, stronger effect = lower value 0.966 | locus YEL061C, strain CIN8 (second series), stronger effect = lower value 0.967 | locus YEL061C, strain CIN8, stronger effect = lower value 0.996 | locus YER015W, strain faa2, stronger effect = lower value 0.983 | locus YER016W, strain bim1, stronger effect = lower value 0.982 | locus YER110C, stronger effect = lower value 0.951 | locus YER111C, strain swi4, stronger effect = lower value 0.972 | locus YER155C, strain BEM2 (second series), stronger effect = lower value 0.972 | locus YER155C, strain BEM2, stronger effect = lower value 0.999 | locus YER167W, strain BCK2, stronger effect = lower value 0.997 | locus YFR010W, strain ubp6, stronger effect = lower value 0.972 | locus YGL078C, strain dbp3, stronger effect = lower value 0.991 | locus YGL086W, strain mad1, stronger effect = lower value 0.967 | locus YGL167C, strain pmr1, stronger effect = lower value 0.969 | locus YGL173C, strain kem1, stronger effect = lower value 0.959 | locus YGL227W, strain vid30, stronger effect = lower value 0.968 | locus YGL240W, strain doc1, stronger effect = lower value 0.974 | locus YGL248W, strain PDE1, stronger effect = lower value 1.04 | locus YGL253W, strain hxk2, stronger effect = lower value 0.993 | locus YGR135W, strain pre9, stronger effect = lower value 1 | locus YGR229C, strain SMI1, stronger effect = lower value 1.05 | locus YGR252W, strain gcn5, stronger effect = lower value 1.15 | locus YHR013C, strain ard1, stronger effect = lower value 0.956 | locus YHR027C, strain rpn1, stronger effect = lower value 0.973 | [1] 0.992 and 0.957 | locus YHR079C, strain IRE1 (second series), stronger effect = lower value 0.988 | [2] 0.957 | locus YHR094C, strain hxt1, stronger effect = lower value 0.968 | locus YHR129C, strain ARP1, stronger effect = lower value 0.997 | locus YHR142W, strain chs7, stronger effect = lower value 1.02 | locus YHR200W, strain rpn10, stronger effect = lower value 0.979 | locus YIL066C, strain RNR3, stronger effect = lower value 1.02 | locus YIL073C, strain SPO22, stronger effect = lower value 0.967 | locus YIL125W, strain kgd1, stronger effect = lower value 0.98 | locus YIR030C, strain dcg1, stronger effect = lower value 0.979 | locus YJL092W, strain hpr5, stronger effect = lower value 0.985 | locus YJL095W, strain BCK1 (second series), stronger effect = lower value 0.985 | [3] 1.08 and 0.996 | locus YJL115W, strain asf1, stronger effect = lower value 0.975 | locus YJL129C, strain trk1, stronger effect = lower value 0.981 | locus YJL134W, strain LCB3, stronger effect = lower value 0.99 | locus YJL154C, strain vps35, stronger effect = lower value 0.96 | locus YJL164C, strain tpk1, stronger effect = lower value 1.01 | locus YJL166W, strain qcr8, stronger effect = lower value 0.979 | locus YJL168C, strain set2, stronger effect = lower value 0.991 | locus YJL187C, strain SWE1 (second series), stronger effect = lower value 1.04 | locus YJL187C, strain SWE1, stronger effect = lower value 0.972 | locus YJR043C, strain POL32, stronger effect = lower value 1.04 | [4] 0.905 | locus YKL009W, strain mrt4, stronger effect = lower value 0.963 | locus YKL068W, stronger effect = lower value 0.988 | locus YKL085W, strain MDH1 (second series), stronger effect = lower value 0.971 | locus YKL085W, strain MDH1, stronger effect = lower value 0.971 | locus YKL160W, strain elf1, stronger effect = lower value 1.04 | locus YKL190W, strain CNB1, stronger effect = lower value 0.991 | locus YKR001C, strain vps1, stronger effect = lower value 0.973 | locus YKR026C, strain gcn3, stronger effect = lower value 0.977 | locus YKR091W, strain srl3, stronger effect = lower value 0.973 | locus YLL001W, strain dnm1, stronger effect = lower value 0.999 | locus YLL026W, stronger effect = lower value 0.982 | locus YLL041C, strain sdh2, stronger effect = lower value 0.984 | locus YLR027C, strain aat2, stronger effect = lower value 0.987 | locus YLR039C, strain RIC1, stronger effect = lower value 1.04 | locus YLR058C, strain SHM2, stronger effect = lower value 1.02 | locus YLR102C, strain apc9, stronger effect = lower value 0.957 | [5] 1.04 | locus YLR221C, strain rsa3, stronger effect = lower value 1 | locus YLR258W, strain gsy2, stronger effect = lower value 0.963 | locus YLR262C, strain YPT6 (second series), stronger effect = lower value 1 | locus YLR262C, strain YPT6, stronger effect = lower value 1.04 | locus YLR268W, strain sec22, stronger effect = lower value 0.972 | locus YLR320W, strain mms22, stronger effect = lower value 0.989 | locus YLR330W, strain CHS5, stronger effect = lower value 0.984 | locus YLR342W, strain FKS1 (second series), stronger effect = lower value 1.03 | locus YLR342W, strain FKS1, stronger effect = lower value 0.959 | locus YLR357W, strain rsc2, stronger effect = lower value 0.963 | locus YLR370C, strain arc18, stronger effect = lower value 0.976 | locus YLR371W, strain rom2, stronger effect = lower value 0.968 | locus YLR384C, strain iki3, stronger effect = lower value 0.981 | locus YLR418C, strain cdc73, stronger effect = lower value 1.02 | locus YML016C, strain PPZ1, stronger effect = lower value 0.999 | locus YML032C, strain rad52, stronger effect = lower value 1 | locus YML120C, strain ndi1, stronger effect = lower value 0.987 | locus YML124C, strain tub3, stronger effect = lower value 0.973 | locus YMR058W, strain fet3, stronger effect = lower value 0.966 | locus YMR078C, strain ctf18, stronger effect = lower value 0.975 | locus YMR125W, strain sto1, stronger effect = lower value 0.914 | locus YMR129W, stronger effect = lower value 0.965 | locus YMR205C, strain PFK2, stronger effect = lower value 0.932 | locus YMR223W, strain ubp8, stronger effect = lower value 0.988 | locus YMR231W, strain pep5, stronger effect = lower value 0.968 | [6] 1.01 | [7] 1.24 | locus YNL067W, strain RPL9B, stronger effect = lower value 1.05 | locus YNL071W, strain lat1, stronger effect = lower value 0.977 | locus YNL153C, strain GIM3, stronger effect = lower value 1.05 | [8] 0.971 | locus YNL209W, strain ssb2, stronger effect = lower value 0.977 | locus YNL233W, strain BNI4, stronger effect = lower value 1.07 | locus YNL248C, strain rpa49, stronger effect = lower value 1.01 | locus YNL250W, strain rad50, stronger effect = lower value 0.965 | locus YNL271C, strain bni1, stronger effect = lower value 0.973 | locus YNL298W, strain CLA4, stronger effect = lower value 0.99 | locus YNL307C, strain MCK1, stronger effect = lower value 0.988 | locus YNL322C, strain KRE1 (second series), stronger effect = lower value 0.973 | locus YNL322C, strain KRE1, stronger effect = lower value 0.998 | locus YNR049C, strain mso1, stronger effect = lower value 0.966 | locus YNR052C, strain pop2, stronger effect = lower value 0.972 | locus YOL006C, strain TOP1, stronger effect = lower value 1.06 | locus YOL012C, strain htz1 1.34 | locus YOL147C, strain pex11, stronger effect = lower value 0.989 | locus YOR001W, strain rrp6, stronger effect = lower value 1.01 | locus YOR061W, strain CKA2, stronger effect = lower value 1.01 | locus YOR069W, strain VPS5, stronger effect = lower value 0.992 | locus YOR070C, strain gyp1, stronger effect = lower value 0.985 | locus YOR080W, strain dia2, stronger effect = lower value 0.965 | locus YOR083W, strain WHI5, stronger effect = lower value 1.05 | locus YOR106W, strain vam3, stronger effect = lower value 1.01 | locus YOR136W, strain idh2, stronger effect = lower value 0.979 | locus YOR144C, strain elg1, stronger effect = lower value 1 | locus YOR184W, strain ser1, stronger effect = lower value 0.963 | [9] 0.954 | locus YOR265W, strain rbl2, stronger effect = lower value 0.986 | locus YOR270C, strain vph1, stronger effect = lower value 0.975 | locus YOR290C, strain snf2, stronger effect = lower value 0.925 | locus YOR316C, strain cot1, stronger effect = lower value 0.974 | locus YPL051W, strain arl3, stronger effect = lower value 1 | locus YPL055C, strain LGE1, stronger effect = lower value 1.06 | locus YPL078C, strain atp4, stronger effect = lower value 1 | locus YPL106C, strain sse1, stronger effect = lower value 0.972 | locus YPL240C, strain hsp82, stronger effect = lower value 0.997 | [10] 0.998 | [11] 0.975 | locus YPR119W, strain clb2, stronger effect = lower value 0.96 | locus YPR141C, strain kar3, stronger effect = lower value 0.969 | locus YPR163C, strain tif3, stronger effect = lower value 0.992 | locus YPR167C, strain met16, stronger effect = lower value 0.941 | strain wtn01, stronger effect = lower value 0.979
